Assay outcomes as filed in PubChem.
Only some compounds are listed: those with a hit (about 1.5% of all), similar ones and a draw of the others.
PV pol inh: poliovirus RNA polymerase inhibition; P03300; poliovirus polymerase elongation, fluorescence polarization; stronger effect = lower value; % elongation, % (compound at 16.7 µg/mL); hit rate 0.66% among 150,000; in the data active = % elongation below about 90%
MbtI inh: MbtI salicylate synthase inhibition | P9WFX0 | purified MbtI enzyme, fluorescence intensity read-out | inhibition, % (no concentration beside the values) | hit rate 0.89% among 100,000 | AID 493033; in the data active = inhibition mostly above about 56%, no sharp cut-off; inactive = mostly below about 77%
Mtb MenB inh: Mtb MenB enzyme inhibition. inhibition, % (no concentration beside the values). P9WNP5. hit rate 0.43% among 100,000. AID 540299. MenB enzyme assay, absorbance read-out; in the data active = inhibition above about 21%, passing the limit was not always enough
Target sequence (P9WNP5 whole entry, looked up): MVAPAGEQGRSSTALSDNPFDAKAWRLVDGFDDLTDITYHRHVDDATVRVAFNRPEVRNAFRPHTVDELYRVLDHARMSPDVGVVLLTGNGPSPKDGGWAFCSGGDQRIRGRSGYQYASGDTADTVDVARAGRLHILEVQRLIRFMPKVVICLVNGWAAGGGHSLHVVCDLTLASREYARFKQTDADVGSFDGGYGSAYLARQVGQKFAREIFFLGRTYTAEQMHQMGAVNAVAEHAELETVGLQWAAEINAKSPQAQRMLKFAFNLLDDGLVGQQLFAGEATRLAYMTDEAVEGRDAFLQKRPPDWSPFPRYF
An asterisk follows results filed as active; x = no result shown.

SMILES | PV pol inh | MbtI inh | Mtb MenB inh
O=c1sn(-c2ccc(F)c(Cl)c2)c(=O)n1C1Cc2ccccc2C1 | 95 | 83* | 9
O=C(N/N=C/c1ccco1)C1CN(S(=O)(=O)c2ccccc2)CCN1S(=O)(=O)c1ccccc1 (stereo unspecified) | 102 | 84* | -32
CN(C)C(CNCc1ccc(-n2cnc3ccccc32)cc1)c1ccco1 (stereo unspecified) | 101 | 5 | 32*
N#Cc1c(Cl)nc(Cl)c(Cl)c1Cl | 76* | 72 | 0
COc1cccc(OC)c1C(=O)ON=C1C=CC(=O)C=C1 | 103 | 83* | -24
O=C(/C=C/c1ccccc1Cl)Nc1ncn[nH]1 | 67* | x | -30
O=C(COc1ccccc1)Nc1sc2c(c1C(=O)Nc1ccccc1Cl)CCCCC2 | 102 | x | x
O=C1NC(=Nc2ccccc2)CS1 | 99 | 37 | -21
Cn1c(SCC(=O)N(c2ccccc2)C2CCCCC2)nc2cc(S(N)(=O)=O)ccc21 | 79* | 17 | 6
O=C(O)C1C2C=CC3(CN(c4ccc(Cl)c(F)c4)C(=O)C13)O2 (stereo unspecified) | 100 | x | 8
CC1CCC(C(C)C)C(OC(=O)C[n+]2ccsc2N)C1 (stereo unspecified) | 102 | -9 | x
COc1cc(OC)cc(-c2nnc(SC(C)C(=O)NC3(C#N)CCCCC3)o2)c1 (stereo unspecified) | 100 | -4 | -26
c1ccc(CC2CCCNC2)cc1 (stereo unspecified) | 100 | 3 | 21
COc1ccc(CCNC(=O)c2ccc3c(c2)N(Cc2ccccc2F)C(=O)c2ccccc2S3(=O)=O)cc1OC | 110 | x | x
CC1SC(/N=C/c2ccc(F)cc2)=NNC1=O (stereo unspecified) | 105 | x | -13
O=C(/C=C\c1cn(-c2ccccc2)nc1-c1cccs1)N1CCCCC1 | 99 | 6 | x
CN(C)S(=O)(=O)c1cccc(COC(=O)c2cccnc2SCC(=O)Nc2ccc3c(c2)OCO3)c1 | 108 | 2 | -25
Nc1ccc(N2CCOCC2)c2nonc12 | 85* | 18 | -140
O=C(CSc1nnnn1C1CCCC1)N(c1ccccc1)C1CCCCC1 | 101 | 1 | -14
O=C(CSc1ccccc1Cl)c1ccco1 | 102 | 16 | x
COc1cccc(NC(=O)Cc2ccc(NC(=O)N3CCCCc4ccccc43)cc2)c1 | 104 | x | x
COc1ccc(CC(=S)N2CCOCC2)cc1 | 96 | 37 | 3
CCOC(=O)C1CCCN(C(=O)c2nn(-c3ccc(OC)cc3)c(=O)c3c2c2ccccc2n3C)C1 (stereo unspecified) | 112 | x | x
CC(C)Cn1c2ccc(Cl)cc2c2nc3ccccc3nc21 | 100 | 6 | -21
S=c1nc(CNc2ccccc2)[nH][nH]1 | 102 | 95* | -42
SMILES | PV pol inh | MbtI inh | Mtb MenB inh
N#CC1=C(SCc2ccccc2)SCNC1=O | 100 | 9 | 29
COc1ccc(-c2noc(=O)n2CCCC#N)cc1OC | 103 | 0 | 31*
CN1CCN(S(=O)(=O)c2ccccc2C(F)(F)F)CC1 | 89* | 4 | -13
CCOC(=O)c1c(C)[nH]c(C)c1S(=O)(=O)N1CCCC(C(=O)Nc2ccccc2OCC)C1 (stereo unspecified) | -7.0* | x | x
CCOC(=O)c1c(N)sc(=S)c2c1CCC2 | 98 | 6 | -40
CC1=CC(=C2C(=O)c3ccccc3C2=O)C=C(C)N1CC(C)C | 101 | 18 | -154
CCN(CC)CCNC(=O)c1ccc2c(c1)sc1nc(-c3ccc(F)cc3)cn12 | 89* | x | x
O=C(NNc1ncnc2sc3c(c12)CCCC3)c1ccccc1-n1cccc1 | 100 | -6 | -20
CCc1ccc(NC(=O)C(C)OC(=O)c2ccc3c(c2)OCO3)cc1 (stereo unspecified) | 103 | 12 | -7
Nn1c(COc2ccccc2)n[nH]c1=S | 80* | 95* | -71
O=C1CSC(=S)N1/N=C/c1cccs1 | 99 | 34 | -97
COc1ccc(-c2cc(-c3ccccc3)c(C#N)c(SCC(O)CS(=O)(=O)Cc3ccccc3)n2)cc1 (stereo unspecified) | 108 | x | x
CCCCNC(=O)c1cc(=O)[nH]c2ccccc12 | 103 | 0 | 0
c1cncc(-c2nc(NCCSCc3ccco3)c3ccccc3n2)c1 | 105 | -7 | -25
CCOC(OCC)n1c(=S)n(C(OCC)OCC)c2ccccc21 | 83* | 94* | -17
FC(F)(F)c1ccc(=S)[nH]c1 | 111 | 93* | -43
COc1ccc(OCCSc2nc3ccccc3n2CC(=O)N2CCOCC2)cc1 | 107 | x | x
CCOc1ccc(Br)cc1S(=O)(=O)N(C)c1cccc(OC)n1 | 101 | -3 | -7
O=C(/C=C/c1ccccc1)Nc1ncn[nH]1 | 103 | -30 | -60
CCOC(=O)c1oc2ccc(CC/C(C)=N/NC(=O)c3ccoc3C)cc2c1C | 103 | 8 | -36
COc1cc(/C=N/NC(N)=O)cc(Br)c1OC | 106 | 4 | -8
O=S(=O)(/C=C/c1ccccc1)Nc1cc(Cl)ccc1-n1cncn1 | 102 | 18 | 1
CN(C)CCN(C)Cc1ccccc1 | 101 | -25 | -16
O=C(CCSc1ccccc1C(=O)O)Nc1ccc(F)cc1 | 101 | -1 | x
Cc1ccc(Cn2nnc3c(=O)[nH]c(C4CCCN(C(=O)c5ccco5)C4)nc32)cc1 (stereo unspecified) | 100 | -5 | 6
SMILES | PV pol inh | MbtI inh | Mtb MenB inh
CC1=NOC(O)(C(F)(F)F)C1 (stereo unspecified) | 101 | x | x
Cc1nn(CC(=O)NC2CCCC(C)C2C)c(=O)c2cc3cc(F)ccc3n12 (stereo unspecified) | 103 | 22 | -31
O=C(O)c1cccc(O)c1 | 100 | -75 | x
CSc1cccc(NC(=O)N2CCN3CCCCC3C2)c1 (stereo unspecified) | 104 | -11 | -3
CN=Cc1cc(-c2ccccc2)n(C)c1S | 101 | 98* | -144
COc1cccc(-c2noc(Nc3ccccc3)n2)c1 | 100 | -29 | -2
O=C(O)C1CCCN1C(=O)c1cccnc1 (stereo unspecified) | 105 | x | -17
N#Cc1c(N)c(C#N)c(-c2ccccc2)c2c1CCCC2 | 108 | x | -7
CCc1ccc(NC(=O)C(C)n2nnc3sc(-c4ccccc4)cc3c2=O)cc1 (stereo unspecified) | 79* | x | x
CCN(CC)CCn1c(=S)[nH]c2cc(C(=O)N3CCCC3)ccc2c1=O | 102 | -15 | -21
CC1=CC(=O)c2ccccc2C1=O | 99 | 10 | -6
CC1CN(C(=S)NCCc2ccccc2)CC(C)O1 (stereo unspecified) | 98 | 9 | 7
COc1ccc(-c2noc(=O)n2Cc2cccc(C)c2)cc1 | 103 | -4 | 11
CN=C(Nc1ccc(F)cc1)c1ccccc1 | 96 | -1 | -3
O=C(Nc1cccc(N2CCCC2)c1)C(F)(F)C(F)F | 102 | -14 | 4
C1CNC(C23CC4CC(CC(C4)C2)C3)=N1 | 102 | 0 | -1
Cc1ccc(OC(C)C(=O)Nc2ccc3c(c2)OCCO3)cc1 (stereo unspecified) | 103 | -7 | -14
N/C(=N\NS(=O)(=O)c1ccccc1)c1ccccn1 | 104 | 7 | -13
C=C1c2ccccc2N=C(SCC(=O)Nc2ccc(F)cc2F)N1C | 101 | 4 | -7
CN1C2CCC1CC(NC1CCCCC1)C2 (stereo unspecified) | 80* | x | 4
S=c1[nH]ccn1Cc1ccccc1 | 102 | 68* | -1
CCCNC(=O)C(C)N1Cc2ccccc2C1=O (stereo unspecified) | 98 | -13 | 7
Cc1oc2c(c1C(=O)O)C(=O)c1ccccc1C2=O | 66* | -3 | -13
CCOC(=O)C1=NN(c2ccccc2)C(=O)/C1=C\c1ccc(N(C)C)cc1 | 103 | 98* | -109
CC(C)P(=O)(c1cccc(C(=O)O)c1)C(C)C | 102 | x | 23*
